Compound activity (PubChem)
Anthrax LF inh2: anthrax lethal factor protease inhibition. multiplex microsphere protease cleavage assay, LF. inhibition, % at 10 µM. actives 0.12% (n = 360,000). P15917
Target sequence (P15917 whole entry, looked up): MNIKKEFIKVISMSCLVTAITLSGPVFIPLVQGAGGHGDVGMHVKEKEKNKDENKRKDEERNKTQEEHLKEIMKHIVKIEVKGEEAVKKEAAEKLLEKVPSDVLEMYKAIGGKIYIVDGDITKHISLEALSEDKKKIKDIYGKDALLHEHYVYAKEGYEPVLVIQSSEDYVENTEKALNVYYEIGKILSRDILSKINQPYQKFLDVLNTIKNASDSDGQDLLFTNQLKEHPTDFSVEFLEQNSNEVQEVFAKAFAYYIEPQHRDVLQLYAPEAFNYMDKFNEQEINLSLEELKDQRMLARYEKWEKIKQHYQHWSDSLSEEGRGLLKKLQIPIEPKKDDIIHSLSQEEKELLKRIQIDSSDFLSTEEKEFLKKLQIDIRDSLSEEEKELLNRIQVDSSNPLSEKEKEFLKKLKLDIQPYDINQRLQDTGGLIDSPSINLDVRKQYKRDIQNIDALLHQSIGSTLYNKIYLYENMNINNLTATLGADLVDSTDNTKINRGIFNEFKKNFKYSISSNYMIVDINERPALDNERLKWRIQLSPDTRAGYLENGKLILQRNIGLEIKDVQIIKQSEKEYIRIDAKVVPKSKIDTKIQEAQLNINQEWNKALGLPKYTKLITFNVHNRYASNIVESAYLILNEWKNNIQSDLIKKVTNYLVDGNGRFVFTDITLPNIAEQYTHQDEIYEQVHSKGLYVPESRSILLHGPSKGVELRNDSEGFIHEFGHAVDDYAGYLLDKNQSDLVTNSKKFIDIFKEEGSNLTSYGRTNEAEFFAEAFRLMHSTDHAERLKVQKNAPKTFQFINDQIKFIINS
3CLpro inhibitor: SARS-CoV 3CLpro protease inhibition; P0C6X7; recombinant SARS-CoV 3CLpro, quenched FRET peptide cleavage; inhibition, % at 6 µM; actives 0.14% (n = 290,000); AID 1706; in the data active = inhibition above about 12%
BoNT-A LC inh2: inhibitors of Botulinum neurotoxin A light chain protease; multiplex microsphere protease substrate cleavage, flow cytometry; inhibition, % at 10 µM; actives 0.17% (n = 360,000)
BJeLR lethal: BJeLR cell viability loss; actives 0.17% (n = 300,000); inhibition, % (concentration not given with the values); BJeLR (HRASV12) viability, CellTiter-Glo ATP luminescence, 48 h; in the data active = inhibition above about 50%; inconclusive = no clear call, values can overlap the other calls
BoNT F protease: BoNT F light chain protease inhibition | Multiplex microsphere protease cleavage assay, flow cytometry | actives 0.22% (n = 360,000) | inhibition, % at 10 µM | AID 588497; in the data active = inhibition above about 35%, passing the limit was not always enough; inconclusive = no clear call, values can overlap the other calls
Bead autofluor: counter-screen for toxin protease inhibitors: compound fluorescence. actives 3.1% (n = 360,000). fluorescence intensity (test concentration not listed). compound autofluorescence counterscreen, microsphere flow cytometry; hits give high values. AID 624483; in the data active = fluorescence intensity above about 16000; inconclusive = no clear call, values can overlap the other calls
Each line names hits and unclear results; the compound was inactive in the other large screens. Rows were chosen to be rich in hits. Some 3.6% of all compounds tested hit in one or more screens of this group. Cut-off read from the data, not from the text of the source, unless noted: active = inhibition above about 30%; inconclusive = no clear call, values can overlap the other calls; inactive = below that.

CC1=C(C)CC(C(=O)NCCc2ccccc2)C(C(=O)O)C1 (configuration not stated)	Bead autofluor 23755
COc1cccc(CNC(=O)C2CCN(Cc3cnn(-c4ccccc4)c3-n3cccc3)CC2)c1	none
CN(CC(=O)Nc1ccccc1Cl)C(=O)c1cccc(S(=O)(=O)N2CCN(Cc3ccccc3)CC2)c1	none (no result: 3CLpro inhibitor)
CCC(C)(C)c1ccc(OCCCC[n+]2cccc(C)c2C)c(C(C)(C)CC)c1	BJeLR lethal 57 (no result: Anthrax LF inh2, BoNT-A LC inh2, BoNT F protease, Bead autofluor)
COC(=O)CSc1nnc(-c2ccc(S(=O)(=O)NCc3cccs3)cc2)o1	Bead autofluor 21213 (no result: BJeLR lethal)
Cc1ccc(C)c(Cc2c(C)nc3c(C(=O)NCc4ccc5c(c4)OCO5)cnn3c2C)c1	none (no result: Anthrax LF inh2, BoNT-A LC inh2, BoNT F protease, Bead autofluor)
Cc1ccc(C(=O)N/N=C/c2ccc(-c3cccc(C(F)(F)F)c3)o2)cn1	none
CC(O)CNCCNCc1cccs1 (configuration not stated)	none
O=C(NCCOc1ccc(F)cc1)C1CCC(=O)N(CCN2CCOCC2)C1 (configuration not stated)	none
CC1C(c2ccccc2)N(C)C(c2ccccc2)CC1(O)c1ccccc1 (configuration not stated)	Bead autofluor 17483
COC(=O)c1ccc(-n2cncn2)c(F)c1	BoNT-A LC inh2 inconclusive, Bead autofluor 23526
Cn1cc([N+](=O)[O-])c(C(=O)Nc2ccn(Cc3c(F)c(F)cc(F)c3F)n2)n1	BoNT-A LC inh2 inconclusive, Bead autofluor 23100
COc1ccc(Cl)c(NC(=O)Nc2c(C)n(-c3ccccc3)c(=O)n2C)c1	none
Cc1cc2ncn(/N=C/c3ccc(-c4ccccc4)o3)c2cc1C	Bead autofluor 21563
Cc1ccc(S(=O)(=O)N(CC(=O)N2CCC(C)CC2)c2cccc(C)c2)cc1	Bead autofluor 20718
Cc1ccc(OCCNc2ccc(S(=O)(=O)N3CCCC3)cn2)cc1	Anthrax LF inh2 inconclusive (no result: 3CLpro inhibitor, BJeLR lethal)
CCOC(=O)N1c2ccccc2Sc2ccccc21	none
CN(C)CCCNc1c2ccccc2nc2ccccc12	BJeLR lethal 69.4
CN(C)c1ncnc2c1ncn2[C@H]1CN(Cc2cccs2)C[C@@H](CO)O1	none (no result: 3CLpro inhibitor, BJeLR lethal)
C=CCNC(=S)NNC(=O)c1ccco1	none
O=C(Nc1ccc2c(c1)OCCO2)C1CCCN(S(=O)(=O)c2cnc[nH]2)C1 (configuration not stated)	none
Cc1nnc2c3ccccc3c(-c3cccc4ccccc34)nn12	BoNT-A LC inh2 inconclusive, Bead autofluor 19934 (no result: BJeLR lethal)
CCN(CC)c1ccc(CN2CCC(C(=O)NCc3ccc(C)cc3)CC2)cc1	none
O=C(Cn1c(CC(=O)N2CCCC2)nc2ccccc21)NCc1ccccc1	Bead autofluor 24078
CC1=C(C(=O)N2CCCCC2)C2(CCC(C)CC2)OC1=O (configuration not stated)	none
O=C(NCc1ccc(F)cc1)c1cc(S(=O)(=O)N2CCCCC2)ccc1N1CCOCC1	none (no result: 3CLpro inhibitor, BJeLR lethal)
O=C(O)CN(CC(=O)O)CC(=O)O	none (no result: 3CLpro inhibitor, BJeLR lethal)
C(=N\n1cnnc1)/c1ccc2c(c1)OCO2	Bead autofluor 24727
CCCC(C)c1nnc(NC(=O)COc2ccc3c(c2)OCO3)s1 (configuration not stated)	none
COc1ccc(-n2c(CCc3ccccc3)nnc2SCC(=O)c2ccccc2)cc1	none
Nc1c(S(=O)(=O)c2ccccc2)c2nc3ccccc3nc2n1/N=C/c1cccc(O)c1	BoNT F protease inconclusive
CC(C)[C@H](NS(=O)(=O)c1ccccc1F)C(=O)NC1CCCCC1	none (no result: 3CLpro inhibitor, BJeLR lethal)
CC(C)(C)SCCNC(=O)CN(c1ccc(F)c(Cl)c1)S(C)(=O)=O	Bead autofluor 23547
O=C(NNC(=S)Nc1ccccc1)c1ccco1	BoNT-A LC inh2 inconclusive, Bead autofluor 22369
O=C(Cc1cccc(NC(=O)C2CCN(S(=O)(=O)c3cccc([N+](=O)[O-])c3)CC2)c1)Nc1cccc(C(=O)N2CCOCC2)c1	none (no result: 3CLpro inhibitor, BJeLR lethal)
CN1CCN(C(=O)CCCOc2cc(=O)n(C)c3ccccc23)CC1	none
Cc1nc(C(F)(F)F)ccc1C(=O)N1CCC1(C)C(=O)NS(=O)(=O)c1ccc(C(C)(C)C)cc1 (configuration not stated)	none (no result: 3CLpro inhibitor, BJeLR lethal)
CC(C)NC(=O)c1cccc(Cn2cc(Cl)cn2)c1	Bead autofluor 22543
O=C(c1ccc(S(=O)(=O)N2CCC(c3nc4ccccc4s3)CC2)cc1)N1CCOCC1	Bead autofluor 23501 (no result: 3CLpro inhibitor)
Cc1ccc(C)n1-c1nccc(-c2cccs2)n1	Bead autofluor 21459
N#C/C(N=Nc1ccccc1O)=N\Nc1ccccc1O	BJeLR lethal 56.0 (no result: 3CLpro inhibitor)
CCCCC1CCC(C(=O)Nc2ccc(S(=O)(=O)Nc3nccs3)cc2)CC1 (configuration not stated)	BoNT-A LC inh2 inconclusive, Bead autofluor 24211
CC(C)Nc1nc(NC(C)C)nc(N(C)C(N)=O)n1	Bead autofluor 19916
Cc1ccccc1NS(=O)(=O)c1cc(C(=O)N2CCc3ccccc3C2)ccc1C	BoNT-A LC inh2 inconclusive, Bead autofluor 25113
COC(=O)c1cccnc1-n1c(=O)c2cccnc2n(Cc2ccc(Cl)cc2)c1=O	Bead autofluor 22186
N#Cc1c(-c2ccc(F)cc2)nc2n(c1=O)CCS2	Bead autofluor 22077
Cc1nn(Cc2ccccc2)c(Cl)c1C(=O)NCCc1ccccc1	none
COc1ccc(C(CNC(=O)c2cccc(NS(=O)(=O)c3ccc(Br)cc3)c2)N(C)C)cc1 (configuration not stated)	BoNT F protease inconclusive, Bead autofluor inconclusive (no result: 3CLpro inhibitor)
CCCCP(=O)(O)c1ccccc1	Anthrax LF inh2 inconclusive, BoNT-A LC inh2 inconclusive, Bead autofluor inconclusive
CCN1CCC(NC(=O)c2cc(OC)c(OC)cc2OC)CC1	BoNT-A LC inh2 inconclusive, Bead autofluor 21698
COc1ccc(NC(=O)CC2C(=O)N(c3ccc(OC)cc3)C(=O)N2Cc2ccc(OC)c(OC)c2)cc1 (configuration not stated)	none
COc1ccc(N=C2S/C(=C\c3ccc(Cl)c([N+](=O)[O-])c3)C(=O)N2CCN(C)C)cc1	BJeLR lethal 59
CCc1nc(NCc2ccc3c(c2)OCO3)c2oc3ccccc3c2n1	BoNT-A LC inh2 inconclusive, Bead autofluor 23489
COc1ccccc1Nc1nnc(C)c(=O)[nH]1	Bead autofluor 16456
CC(C)C(=O)Nc1ccc(C(=O)NCc2cccnc2)cc1	BJeLR lethal 77.8
CCOC(=O)C1=C2NC(=O)c3ccccc3N2C(=O)C1	none
CC(=O)Nc1ccc(SCc2c(C)noc2C)cc1	Anthrax LF inh2 30
Cc1cccc(NC(=O)CNC(=O)CN2C(=O)NC3(CCCc4ccccc43)C2=O)c1C (configuration not stated)	none (no result: 3CLpro inhibitor)
CC(C)OP(=O)(OC(C)C)C(NC(=O)c1ccc(Br)cc1)c1ccccc1 (configuration not stated)	Bead autofluor 21425
COc1ccccc1-c1c(C#N)c(N)nc2c1CCc1ccccc1-2	none
CCN(CC)S(=O)(=O)c1cccc(-c2nnc(SC(C)C(=O)NCCC3=CCCCC3)o2)c1 (configuration not stated)	Bead autofluor 22080
COc1ccccc1N1CCN(C(=O)CSc2nnc3c4ccccc4nc(Cc4ccccc4)n23)CC1	none (no result: Anthrax LF inh2, BoNT-A LC inh2, BoNT F protease, Bead autofluor)
COc1cccc(NC(=O)COC(=O)Cc2ccccc2[N+](=O)[O-])c1	none
O=S(=O)(Nc1ccc(S(=O)(=O)Nc2nccs2)cc1)c1ccc2c(c1)OCCO2	Bead autofluor 16416
